# The whole screen tested about 320,000 compounds, of which about 7,600 (2.4%) were called active. Not shown: some 3% with an inconclusive outcome. Calls follow the shape of the dose curve; as a rule, active = well fitted activation curve with a large enough effect; inconclusive = small, poorly fitted or top-dose-only effect; inactive = no such curve, though single readings can be large or run the other way. The entries come from a sample that favours actives as a whole.
# Experiment: qHTS Assay for NPC1 Promoter Activators; also: nearly all actives have a fitted effect of over 60% in size; as to activation: % of control where 0% means no effect
# Details: Huh7 NPC1 promoter luciferase reporter, 24 h; series mostly up to 9.22 µM; activation: at the top concentration
# Text: NIH Chemical Genomics Center [NCGC] NIH Molecular Libraries Probe Production centers Network [MLPCN] MLPCN Grant: MH089375-01A1 Assay Submitter (PI): Yiannis A. Ioannou NCGC Assay Overview: Niemann Pick Type C (NPC) is a rare neurodegenerative lipidosis that is characterized by lipid storage in the endosomal/lysosomal system. Treatment modalities for this devastating disease are currently non-existent due to the severe obstacles associated with accessing the central nervous system with proteins or genes. The majority of mutations causing NPC disease are missense mutations that are distributed throughout the length of the NPC1 protein, with the most prevalent being the I1061T allele. Although NPC1 mutant proteins may be functional, they are typically trapped in the ER due to misfolding. […] We have developed and optimized a cell based luciferase reporter assay in 1536 well format for the identification of up-regulators of the mutant NPC1 promoter.
# The NPC1 promoter is cloned in front of the luciferase reporter gene, therefore NPC promoter activation results in luciferase expression. Frozen stock of the NPC1 promoter transfected Huh7 cells were obtained from the laboratory of Dr. Yiannis Ioannou (The Mount Sinai School of Medicine, New York, NY). Cells were propagated and maintained at NCGC in medium containing RPMI-1640 supplemented with 10% FBS, 2mM L-glutamine, and 50ug/ml penicillin/streptomycin. Cells were harvested in and plated for assays in OP-MEM I reduced-serum medium supplemented with 10% FBS. The Amplite luciferase reporter gene assay kit was purchased from ABD Bioquest and prepared/stored according to manufacturers recommendations. qHTS Assay Setup: 1.#Dispensed 5ul of Huh7 cells stably expressing NPC1-luciferase at a density of 1500 cells per well 1536-well plates. 2.#Incubate cells at 37C, 5% CO2, and 95% humidity for 2 hours. 3.#Transferred 23nl per well of compound in DMSO solution. 4.#Incubated at 37C, 5% CO2, and 95% humidity for 24 hours. 5.#Dispensed 3ul per well of Amplite reagent(ABD Bioquest) per well. 6.#Incubate at ambient for 10 minutes. 7.#Read using the luminescence protocol on the ViewLux plate reader (Perkin Elmer).
# Potency is read from the fitted curve at half-maximal effect.
Structure (SMILES),activation,Potency
Cc1ccc(C(=O)Nc2ccc(C)c(S(=O)(=O)N(C)C)c2)s1,–,2820 nM (active)
O=c1cc(CCl)nc2scc(-c3ccccc3)n12,-0.115% (inactive),–
COc1cccc(CC(=O)Nc2ccc(-c3csc(C)n3)cc2)c1,1.47% (inactive),–
Cc1cc2nc(C)n(CCCNC(=O)Nc3ccccc3)c2cc1C,-3.61% (inactive),–
COc1ccc(NC(=S)N2N=CCC2c2ccccc2)cc1 (configuration not stated),–,1410 nM (active)
CS(=O)(=O)N1CCN(c2cccc(Cl)n2)CC1,2.53% (inactive),–
Cn1c(CCN2CCCCCC2)nc2cc(NC(=O)Nc3ccccc3)ccc21,–,4470 nM (active)
Cn1c(-c2ccc(F)cc2)cc2onc(-c3ccccc3Cl)c2c1=O,–,1580 nM (active)
COc1ccc(S(=O)(=O)N2CCN(C(C)C(=O)Nc3ccc(C(C)C)cc3)CC2)cc1 (configuration not stated),-1.01% (inactive),–
O=C(O)c1cc(S(=O)(=O)Nc2ccc3cn[nH]c3c2)ccc1Br,1.48% (inactive),–
CCS(=O)(=O)n1nc(-c2ccc(OC)cc2)nc1SC,27.4% (inactive),–
COc1ccc(NC(=O)Nc2cccc3cccnc23)cc1,16.2% (inactive),–
O=C(Nc1ccccc1N1CCCCC1)c1ccc2nccnc2c1,-2.42% (inactive),–
COc1ccc(-c2noc(CSc3ccc(C)cc3)n2)cc1,-2.46% (inactive),–
C=CCn1cc(-c2cccc(C(F)(F)F)c2)cc(C#N)c1=O,1.99% (inactive),–
Oc1ccc(N=Cc2sc3ccccc3c2Cl)cc1,-3.13% (inactive),–
Cc1ccc(S(=O)(=O)N(NC2=NS(=O)(=O)c3ccccc32)C(=O)c2ccccc2)cc1,-4.49% (inactive),–
COc1cccc(C2=CC(=O)C[C@H](c3ccc(F)cc3)C2)c1OC,-8.4% (inactive),–
CCOC(=O)c1sc(NC(=O)C2CSC3(C)CCC(=O)N23)nc1C (configuration not stated),-3.6% (inactive),–
Cc1cc(C)nc(N2CCC(C(=O)Nc3ccc4c(c3)OCCO4)CC2)n1,-3.44% (inactive),–
O=C(c1ccc(F)cc1)n1c(=S)nc2ccccn21,–,355 nM (active)
COc1ccc2c(c1OC)C(=O)N(c1ccc(O)cc1)C2,–,2820 nM (active)
O=c1oc2ccc(C#CC3(O)CCCCC3)cc2cc1-n1cc(-c2ccsc2)nn1,0.191% (inactive),–
CCN(CC)C(CNC(=O)CSc1nnnn1-c1cccc(F)c1)c1ccco1 (configuration not stated),-0.632% (inactive),–
CC(=O)c1sc(NC(=O)CCN2C(=O)C3CC=CCC3C2=O)nc1-c1ccccc1 (configuration not stated),1.1% (inactive),–
O=C(O)CSc1ccc(S(=O)(=O)N2CCCC2)cn1,-3.11% (inactive),–

Structure (SMILES),activation,Potency
CCCn1c(=O)c(C(=O)Nc2cc(C)ccn2)c(O)c2ccccc21,1.51% (inactive),–
CCN1CCN(C(=O)CSc2ccc(C)cc2)CC1,29.7% (inactive),–
O=C(NCCN1CCOCC1)c1cccc(S(=O)(=O)Nc2ccc(F)cc2)c1,-2.61% (inactive),–
O=C(NCCc1ccc(F)cc1)c1ccc(S(=O)(=O)N2CCCCC2)cc1,-0.529% (inactive),–
COCC1CCCN(Cc2nc(-c3ccc4c(c3)OCO4)no2)C1 (configuration not stated),12.7% (inactive),–
CN(C(=O)C1CCOC1)c1nnc(-c2cccnc2)s1 (configuration not stated),3.19% (inactive),–
O=C(O[C@H]1[C@H](Cc2ccccc2)NS(=O)(=O)[C@H]2C[C@@H]3C=C[C@]12O3)c1ccc([N+](=O)[O-])cc1,-3.6% (inactive),–
CCN(c1ccccc1)S(=O)(=O)c1ccc(OCC(=O)N2CCCC2)cc1,0.407% (inactive),–
COC(=O)C1=C(C)NC(=S)NC1c1ccc(OCC(=O)N2CC(C)OC(C)C2)c(OC)c1 (configuration not stated),-1.43% (inactive),–
O=C(Nc1cccc(NC(=O)c2ccccc2[N+](=O)[O-])c1)c1ccccc1Cl,-5.61% (inactive),–
Cc1ccc(Nc2ncnc3c2cnn3C)c(C)c1,-1.96% (inactive),–
CC1CCCC(C)N1C(=O)COC(=O)COc1ccccc1C#N (configuration not stated),0.305% (inactive),–
CN(C(=O)CSc1nnc(-c2ccc(C(C)(C)C)cc2)n1C)C1CCS(=O)(=O)C1 (configuration not stated),1.03% (inactive),–
COc1ccc(C(=O)NCc2nnc(SCCOc3ccccc3)n2C)cc1,-5.31% (inactive),–
CN(Cc1ccccn1)Cc1nc(-c2ccc(Cl)cc2)no1,11.1% (inactive),–
Cc1ccc(NC(=O)Nc2ccc3oc(C)nc3c2)cc1,–,1120 nM (active)
CC(C)NC(=O)N1CCN(c2ccncc2S(=O)(=O)N2CCCCC2)CC1,-6.15% (inactive),–
COc1ccc(NS(=O)(=O)c2cc(C(=O)Nc3ccccc3C(=O)O)ccc2C)cc1,-35.8% (inactive),–
CCOC(=O)C1=C(c2ccccc2)O/C(=C(/C(=O)OC)C(F)(F)F)S1,10.5% (inactive),–
CCOc1cc(CN2CCN(C(=O)CC(C)C)CC2)ccc1OC,-0.87% (inactive),–
Cc1ccc(-c2csc(-c3c[nH]c4ccccc34)n2)cc1,–,1000 nM (active)
CCc1ccccc1NC(=O)CN(C)C(=O)c1cc(C2CC2)nn1-c1ccccc1,-0.178% (inactive),–
CCS(=O)(=O)n1nc(-c2ccccc2)nc1SCc1ccccc1,–,3550 nM (active)
CCOc1ccc(NC(=O)N(CCC(C)C)C(C)c2ccco2)cc1 (configuration not stated),-0.897% (inactive),–
O=C(CNc1ccccc1N1CCCC1=O)Nc1cc(Cl)ccc1-n1cncn1,-0.612% (inactive),–
CC(=O)c1cc(C#N)c(SCC(=O)C(C)(C)C)nc1C,–,3160 nM (active)
